Results on 15 molecules are retold here after PubChem BioAssay (NCI).

Common to all, as to assay: NCI-60 one-dose screen, 48 h (100 = growth as untreated, 0 = no growth, -100 = all killed)
Holding throughout (conditions): 10 µM unless noted

Assay [1] concerns SR leukemia.
The test system of assay [2] is RPMI-8226 leukemia.
Assay [3] deals with OVCAR-8 ovarian.
Assay [4] deals with OVCAR-5 ovarian.
Assay [5] has as its system OVCAR-4 ovarian.
Assay [6] has as its system SK-OV-3 ovarian.
For assay [7], the system named is IGROV1 ovarian.
In assay [8] the test system is OVCAR-3 ovarian.
Assay [9] relates to HS 578T breast.
Assay [10] relates to NCI/ADR-RES ovarian.

Molecules are shown by their SMILES. This is part of a sample that, as a whole, favours compounds with a hit. Of some 83,000 tested, about 20% had one in any assay.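 Testing used 96-well plates and a 48-hour single-concentration exposure. Example: -40 means 40% of the starting cells died.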 Values without a mark were called inactive. The source made the active and inactive calls. How the source made its calls: active means growth percent below 10; inactive means the rest.

Consider `C/C(=N\Nc1ccc([N+](=O)[O-])cc1[N+](=O)[O-])c1ccc(Br)cc1`, for which the growth is 84.4% in assay [1]; 93.1% in assay [2]; 96.8% in assay [3]; 123% in assay [4]; 105% in assay [5]; 108% in assay [6]. Further, the growth in assay [7] was 110%; in assay [8], 99.7%; in assay [9], 104%; in assay [10], 106%.
For the molecule `CC1(C)OC(=O)CC1=O`, the growth in [1] is 89%; in [2] it was 93.4%; in assay [3] it was 97.4%; in [4] it was 101%; in assay [5], 106%; in assay [6] it was 91.6%. In addition, the growth in assay [7] is 107%; in assay [8], 113%; in assay [9], 96.6%; in assay [10] it was 105%.
For the molecule `CCN(CC)CCOC(=O)Nc1c(C(C)C)cccc1C(C)C`, the growth was 101% in assay [1]; 105% in assay [2]; 102% in assay [3]; 104% in [4]; 108% in assay [5]; 95.7% in assay [6]. The growth was 100% in assay [7], 114% in [8], 105% in [9] and 113% in assay [10].
As for `OC(CBr)CCBr` (stereo not given), the growth was 78.3% in assay [1]; 98.8% in assay [2]; 99.8% in [3]; 106% in assay [4]; 93.5% in assay [5]; 101% in assay [6]. In addition, the growth in [7] is 89.5%; in [8], 112%; in assay [9] it was 103%; in assay [10], 106%.
Consider `CC(C)NC(=O)OCc1c(COC(=O)NC(C)C)c(-c2ccc(Cl)cc2)n2c1CCC2`, for which the growth in [1] was 2.94% (active); in assay [2] it was 93.4%; in [3] it was 63.3%; in assay [4] it was 85.1%; in [5], 48.9%; in assay [6] it was 40.8%. For the same molecule, the growth was 70.3% in assay [7], 66% in assay [8], 73.6% in assay [9] and 46.5% in assay [10].
Turning to `O=C(Nc1cccc(Cl)c1)c1ccc(Cl)cc1Cl`, the growth in assay [1] was 81.4%; in assay [2], 84.5%; in assay [3] it was 97.4%; in assay [4], 95.8%; in assay [5], 107%; in assay [6], 95%. For the same molecule, the growth in assay [7] was 107%; in assay [8] it was 98%; in assay [9], 92.7%; in assay [10], 103%.
`C=C1SC(=Nc2c(C)cccc2C)N(c2nc(Cl)nc(Cl)n2)C12CCCCC2`: the growth in [1] is 81.4%; in assay [2], 99.8%; in assay [3], 98.8%; in assay [4], 118%; in assay [5] it was 101%; in [6], 99%. The growth in assay [7] was 97.4%; in assay [8] it was 101%; in [9], 113%; in assay [10], 105%.
For the molecule `CCCC(OC(C)=O)c1ccc2c(c1)OCO2` (stereo not given), the growth in assay [1] is 103%; in assay [2], 107%; in [3], 99%; in assay [4], 106%; in [5], 110%; in [6], 105%. In addition, the growth in [7] was 104%; in [8], 105%; in [9] it was 99.6%; in assay [10] it was 104%.
With `Nc1ccn(C2CC(N)C(CO)O2)c(=O)n1` (stereo not given), the growth in [1] was 54.5%; in [2], 31.5%; in assay [3] it was 45.6%; in [4] it was 108%; in assay [5], 86.7%; in assay [6], 69.6%. Also, the growth is 87.1% in assay [7], 115% in assay [8], 114% in assay [9] and 46% in [10].
Regarding `Cn1/c(=N\N=C\c2ccccc2OCCO)sc2ccccc21`, the growth in assay [1] is 89%; in assay [2], 81%; in assay [3] it was 100%; in [4], 104%; in assay [5], 106%; in [6] it was 104%. The growth is 70.2% in assay [7], 95.2% in [8], 99.8% in assay [9] and 109% in assay [10].
Take `O=C(Nc1ccccc1)c1ccco1`: the growth in [1] is 100%; in [2], 105%; in assay [3], 101%; in assay [4], 110%; in assay [5], 100%; in assay [6] it was 103%. The growth was 105% in [7], 114% in [8], 103% in [9] and 107% in assay [10].
As to `O=C(NCCc1ccccc1)/C(=C\c1ccc(Cl)cc1Cl)NC(=O)c1ccccc1`, the growth in assay [1] was 87.6%; in assay [2], 92%; in [3], 95.3%; in assay [4], 101%; in assay [5] it was 98.7%; in assay [6] it was 97.6%. Moreover, the growth was 96.3% in assay [7], 94.1% in assay [8], 96.4% in assay [9] and 91.8% in [10].
For the molecule `O=S(Cc1ccccc1)/C(=C/NC(=S)Nc1ccccc1)c1ccccc1` (stereo not given), the growth in [1] was 88.4%; in [2] it was 103%; in assay [3], 107%; in [4], 99%; in [5], 98.3%; in [6], 91.4%. Further, the growth in assay [7] was 97.6%; in assay [8] it was 105%; in [9], 114%; in [10] it was 98.4%.
Turning to `COc1ccc2c(ccc[n+]2C)c1`, the growth is 115% in assay [1]; 85.4% in assay [2]; 94.8% in assay [3]; 99.9% in assay [4]; 91.9% in [5]; 107% in assay [6]. Besides, the growth is 85.3% in assay [7], 82.7% in [8], 80.2% in [9] and 106% in assay [10].
Consider `NNC(=O)c1ccccc1N`, for which the growth was 156% in assay [1]; 88.9% in assay [2]; 107% in assay [3]; 89.8% in assay [4]; 106% in assay [5]; 114% in [6]. Further, the growth in assay [7] is 127%; in [8], 124%; in assay [9], 117%; in assay [10], 105%.
